What all share (conditions): mRNA level, 48 h; actives raise or lower the signal
Read-out in assay [1]: DNA damage-inducible transcript 3 (DDIT3), DDIT3 (gene 1649)
Description: LTEA_HepaRG_DDIT3: Life Technologies and Expression Analysis (LTEA) Assay for DNA damage-inducible transcript 3 (DDIT3) using HepaRG (AID 2283488). The method in brief: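 Eight-point concentration-response (100 uM highest, half-log dilutions) in HepaRG, 48 h, duplicate wells. Endpoint: qRT-PCR mRNA, normalized (ACTB, GAPDH, POLR2A), bidirectional fitting with DMSO as baseline.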

Read-out in assay [2]: Pro-epidermal growth factor (Homo sapiens) (UniProt P01133)
Description: LTEA_HepaRG_EGF: Life Technologies and Expression Analysis (LTEA) Assay for Epidermal growth factor (EGF) using HepaRG (AID 2283489). The method in brief:
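qRT-PCR readout of EGF transcript after 48 h chemical exposure of HepaRG cells; eight concentrations from 100 uM down in half-log steps, duplicate wells, 0.5% DMSO vehicle. Bidirectional curve fitting against DMSO baseline.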

Read-out in assay [3]: Early growth response protein 1 (EGR1) transcription factor, EGR1 (gene 1958)
Kind of assay: LTEA_HepaRG_EGR1: Life Technologies and Expression Analysis (LTEA) Assay for Early growth response protein 1 (EGR1) transcription factor using HepaRG (AID 2283490). The method in brief: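 EGR1 expression change in human HepaRG after 48 h chemical exposure, assessed by housekeeping-normalized qRT-PCR; concentration-response up to 100 uM, fitted in both directions against DMSO controls.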

Read-out in assay [4]: Ezrin (EZR), EZR (gene 7430)
Kind of assay: LTEA_HepaRG_EZR: Life Technologies and Expression Analysis (LTEA) Assay for Ezrin (EZR) using HepaRG (AID 2283491). Summed up: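 Read-out is EZR transcript level by qRT-PCR, normalized to three housekeeping genes and fitted bidirectionally against the DMSO control. Human HepaRG cells received test chemicals for 48 h at eight half-log concentrations up to 100 uM in 0.5% DMSO.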

Read-out in assay [5]: Cytochrome P450 3A7 (Homo sapiens) (UniProt P24462)
Kind of assay: LTEA_HepaRG_CYP3A7: Life Technologies and Expression Analysis (LTEA) Assay for CYP3A7 using HepaRG (AID 2283492). The method in brief: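 CYP3A7 transcript levels were read by TaqMan qRT-PCR on Fluidigm arrays after 48 h chemical exposure of human HepaRG cells, with housekeeping-gene normalisation. Eight half-log concentrations up to 100 uM in 0.5% DMSO were tested in duplicate.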

Read-out in a further assay: CYP3A5 (gene 1577)
Kind of assay: LTEA_HepaRG_CYP3A5: Life Technologies and Expression Analysis (LTEA) Assay for CYP3A5 using HepaRG (AID 2283493). The method in brief:
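Readout was CYP3A5 mRNA by qRT-PCR. HepaRG cultures were exposed for 48 h in serum-free induction medium to chemicals at up to 100 uM, and responses were fitted in both directions relative to DMSO vehicle.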

Read-out in assay [6]: Fatty Acid-Binding Protein 1 (FABP1), FABP1 (gene 2168)
Kind of assay: LTEA_HepaRG_FABP1: Life Technologies and Expression Analysis (LTEA) Assay for Fatty Acid-Binding Protein 1 (FABP1) using HepaRG (AID 2283494). Summed up: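 Values reflect bidirectional concentration-response fitting of FABP1 mRNA change against 0.5% DMSO controls. Human HepaRG cultures received eight half-log doses (top 100 uM) for 48 h; expression quantified by TaqMan qRT-PCR with housekeeping-gene normalization.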

Read-out in assay [7]: Cytochrome P450 4A22 (Homo sapiens) (UniProt Q5TCH4)
Kind of assay: LTEA_HepaRG_CYP4A22: Life Technologies and Expression Analysis (LTEA) Assay for Cytochrome P450 4A22 (CYP4A22) using HepaRG (AID 2283495). Summed up: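 HepaRG, 48 h post-plating -> serum-free induction medium; dosed 48 h, duplicate, 8 conc. (100 uM top, half-log), 0.5% DMSO. Readout: CYP4A22 mRNA by qRT-PCR, ACTB/GAPDH/POLR2A normalization; gain/loss fit relative to DMSO.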

Read-out in assay [8]: Cytochrome P450 7A1 (Homo sapiens) (UniProt P22680)
Kind of assay: LTEA_HepaRG_CYP7A1: Life Technologies and Expression Analysis (LTEA) Assay for Cytochrome P450 7A1 (CYP7A1) using HepaRG (AID 2283496). Summed up:
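Using 0.5% DMSO as vehicle and baseline, chemicals were tested in duplicate over an 8-point range from 100 uM on HepaRG cells for 48 h; qRT-PCR signals were normalised to ACTB, GAPDH and POLR2A.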

Read-out in assay [9]: Glutathione S-Transferase (GSTA2), GSTA2 (gene 2939)
Kind of assay: LTEA_HepaRG_GSTA2: Life Technologies and Expression Analysis (LTEA) Assay for Glutathione S-Transferase (GSTA2) using HepaRG (AID 2283497). Summed up: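 Oxidative-stress marker GSTA2 is quantified by TaqMan qRT-PCR in HepaRG cultures treated 48 h across an eight-point range to 100 uM. Expression is normalized to endogenous controls and compared with 0.5% DMSO vehicle.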

Read-out in assay [10]: Glutamate-cysteine ligase catalytic (GCLC), GCLC (gene 2729)
Description: LTEA_HepaRG_GCLC: Life Technologies and Expression Analysis (LTEA) Assay for Glutamate-cysteine ligase catalytic (GCLC) using HepaRG (AID 2283498). The method in brief: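 Oxidative-stress marker GCLC is measured as mRNA change in human HepaRG liver cells after 48 h chemical treatment in 0.5% DMSO, eight concentrations from 100 uM. Activity is fitted bidirectionally against vehicle.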

Read-out in assay [11]: growth arrest and DNA damage 45 (GADD45G), GADD45G (gene 10912)
Kind of assay: LTEA_HepaRG_GADD45G: Life Technologies and Expression Analysis (LTEA) Assay for growth arrest and DNA damage 45 (GADD45G) using HepaRG (AID 2283499). Summed up:
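HepaRG, 48 h exposure, top 100 uM, half-log 8-point series, 0.5% DMSO vehicle, duplicates. Readout: GADD45G transcript by qRT-PCR (Fluidigm array), housekeeping-normalised (ACTB/GAPDH/POLR2A). Bidirectional curve fit vs DMSO baseline.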

Read-out in assay [12]: Glutamate-cysteine ligase regulatory (GCLM), GCLM (gene 2730)
Description: LTEA_HepaRG_GCLM: Life Technologies and Expression Analysis (LTEA) Assay for Glutamate-cysteine ligase regulatory (GCLM) using HepaRG (AID 2283500). The method in brief: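 In this multiplexed HepaRG gene-expression assay, GCLM mRNA change after 48 h treatment (8 concentrations, max 100 uM) was scored against DMSO by bidirectional curve fitting.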

Read-out in assay [13]: Heat shock 70 kDa protein 1 (HSPA1A), gene 3303
Description: LTEA_HepaRG_HSPA1A: Life Technologies and Expression Analysis (LTEA) Assay for Heat shock 70 kDa protein 1 (HSPA1A) using HepaRG (AID 2283502). The method in brief:
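An oxidative-stress marker readout: HepaRG cells treated 48 h in duplicate with an eight-point series (highest 100 uM) had HSPA1A mRNA quantified by TaqMan qRT-PCR. Activity was fitted in both directions using 0.5% DMSO as baseline.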

Read-out in assay [14]: Hypoxia-inducible factor 1-alpha (Homo sapiens) (UniProt Q16665)
Description: LTEA_HepaRG_HIF1A: Life Technologies and Expression Analysis (LTEA) Assay for Hypoxia-inducible factor 1 (HIF1A) Trancription factor using HepaRG (AID 2283503). The method in brief: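 Gain- or loss-of-signal HIF1A mRNA changes are fitted against a DMSO baseline. HepaRG cultures receive eight concentrations, highest 100 uM, for 48 h in serum-free induction medium with 0.5% DMSO.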

Read-out in assay [15]: 3-Hydroxy-3-Methylglutaryl-CoA Synthase 2 (HMGCS2), HMGCS2 (gene 3158)
Description: LTEA_HepaRG_HMGCS2: Life Technologies and Expression Analysis (LTEA) Assay for 3-Hydroxy-3-Methylglutaryl-CoA Synthase 2 (HMGCS2) using HepaRG (AID 2283504). The method in brief:
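qRT-PCR read-out of HMGCS2 transcript, normalised to three housekeeping genes, in HepaRG cells after 48 h chemical exposure. Eight-point curves from 100 uM, half-log dilutions, 0.5% DMSO vehicle; gain or loss fitted relative to DMSO baseline.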

Read-out in assay [16]: Insulin Like Growth Factor 1 (IGF1), IGF1 (gene 3479)
Kind of assay: LTEA_HepaRG_IGF1: Life Technologies and Expression Analysis (LTEA) Assay for Insulin Like Growth Factor 1 (IGF1) using HepaRG (AID 2283506). Summed up:
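Endpoint: IGF1 mRNA change by qRT-PCR, housekeeping-normalized, fitted bidirectionally relative to 0.5% DMSO vehicle. Human HepaRG cells were treated 48 h in serum-free induction medium, eight half-log concentrations topping at 100 uM.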

Read-out in assay [17]: Intercellular Adhesion Molecule 1 (ICAM1), ICAM1 (gene 3383)
Kind of assay: LTEA_HepaRG_ICAM1: Life Technologies and Expression Analysis (LTEA) Assay for Intercellular Adhesion Molecule 1 (ICAM1) using HepaRG (AID 2283507). The method in brief: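 HepaRG, 48 h exposure, 8-pt half-log series from 100 uM, 0.5% DMSO vehicle, duplicates. Readout: TaqMan qRT-PCR mRNA, housekeeping-normalized (ACTB/GAPDH/POLR2A). Bidirectional curve fit vs DMSO baseline.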

Activity calls are given as the source filed them. How the source made its calls: active means hit-call score of the fitted dose curve at least 0.9, where 1 is the maximum; inactive means score below 0.9.

As a reminder, the AC50 is the concentration giving half of the maximal activity seen.

Chain of Cytochrome P450 3A7 (Homo sapiens) (P24462 whole entry, looked up): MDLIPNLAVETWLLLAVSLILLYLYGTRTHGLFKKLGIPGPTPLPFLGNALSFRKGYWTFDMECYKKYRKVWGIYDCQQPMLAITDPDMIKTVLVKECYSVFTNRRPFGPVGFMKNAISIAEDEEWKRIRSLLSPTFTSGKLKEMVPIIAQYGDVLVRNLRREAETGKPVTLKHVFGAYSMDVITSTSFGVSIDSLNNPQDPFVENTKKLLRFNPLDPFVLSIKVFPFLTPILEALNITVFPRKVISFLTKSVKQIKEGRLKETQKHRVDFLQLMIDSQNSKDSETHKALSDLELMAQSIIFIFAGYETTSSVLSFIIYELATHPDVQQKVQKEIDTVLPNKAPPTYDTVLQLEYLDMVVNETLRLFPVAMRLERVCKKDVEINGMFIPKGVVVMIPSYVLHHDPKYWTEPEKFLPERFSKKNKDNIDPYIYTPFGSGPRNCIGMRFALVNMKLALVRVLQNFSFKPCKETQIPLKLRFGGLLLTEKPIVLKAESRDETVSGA
Chain of Hypoxia-inducible factor 1-alpha (Homo sapiens) (Q16665 whole entry, looked up): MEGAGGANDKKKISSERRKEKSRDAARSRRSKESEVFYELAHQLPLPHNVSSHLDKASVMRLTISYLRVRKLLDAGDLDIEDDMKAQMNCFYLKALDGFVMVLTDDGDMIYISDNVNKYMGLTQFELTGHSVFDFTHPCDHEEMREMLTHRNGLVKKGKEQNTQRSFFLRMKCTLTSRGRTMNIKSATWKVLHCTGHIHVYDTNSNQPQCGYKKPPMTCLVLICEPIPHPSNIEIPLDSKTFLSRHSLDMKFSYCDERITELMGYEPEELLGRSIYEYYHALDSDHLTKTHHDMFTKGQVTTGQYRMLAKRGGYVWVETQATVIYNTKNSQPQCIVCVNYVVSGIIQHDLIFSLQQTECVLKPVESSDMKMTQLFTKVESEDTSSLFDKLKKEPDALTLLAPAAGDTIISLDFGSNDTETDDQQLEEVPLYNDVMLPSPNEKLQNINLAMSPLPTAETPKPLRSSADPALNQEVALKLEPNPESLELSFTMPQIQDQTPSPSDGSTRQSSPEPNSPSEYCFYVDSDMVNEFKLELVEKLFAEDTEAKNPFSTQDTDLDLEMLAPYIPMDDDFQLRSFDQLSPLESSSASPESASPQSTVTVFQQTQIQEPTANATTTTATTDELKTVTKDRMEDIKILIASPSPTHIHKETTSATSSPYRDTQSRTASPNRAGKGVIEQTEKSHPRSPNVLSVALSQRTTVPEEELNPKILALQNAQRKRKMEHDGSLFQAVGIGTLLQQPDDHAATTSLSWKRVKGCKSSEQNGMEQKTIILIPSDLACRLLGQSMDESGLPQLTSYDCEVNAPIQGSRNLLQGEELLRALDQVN

On to `CCNc1nc(NC(C)C)nc(SC)n1`, for which the call (in assay [1]; in assay [2]; in assay [3]; in assay [4]; in assay [5]; with CYP3A5 (gene 1577)) was inactive. The outcome in assay [7], in assay [9], in [10], in assay [12], in assay [13] and in assay [14] was inactive. In addition, the result in assay [17] was inactive. The AC50 in assay [6] was 28.3 µM (active); in assay [8] it was 35.5 µM (active); in [11], 63.9 µM (active); in assay [15], 50 µM (active); in [16] it was 33.2 µM (active).
For `O=C(O)C(F)(F)C(F)(F)C(F)(F)C(F)(F)C(F)(F)C(F)(F)C(F)(F)C(F)(F)C(F)(F)F`, the concentration at half-maximal activity (AC50) in [1] was 17 µM (active); in assay [2], 76.1 µM (active); in assay [4], 11.5 µM (active); in assay [5], 80.3 µM (active); with CYP3A5 (gene 1577) it was 94.1 µM (active); in [6], 33.7 µM (active). The half-maximal activity concentration (AC50) in [7] was 79.7 µM (active); in assay [8] it was 27.6 µM (active); in assay [9], 35.5 µM (active); in assay [10] it was 85.4 µM (active); in assay [11], 19.4 µM (active); in [15] it was 34 µM (active). Moreover, the results for the AC50 in [16] and in [17] were 31.2 µM (active) and 22.7 µM (active), respectively. Moreover, the outcome in [3], in assay [12], in [13] and in [14] was inactive.
Turning to `Clc1ccc(Cl)cc1`, the compound was classed as inactive (in assay [1]; in [2]; in assay [3]; in assay [4]; in [5]; in the assay with CYP3A5 (gene 1577)). The call in [6], in assay [7], in assay [8], in [9], in [10] and in assay [11] was inactive. Also, the compound was classed as inactive in [12], in assay [13], in assay [14], in assay [15], in [16] and in [17].
`Cc1ccc(O)c(C)c1`: the call (in [1]; in assay [2]; in [3]; in assay [4]; in assay [5]; with CYP3A5 (gene 1577)) was inactive. Moreover, the compound was classed as inactive in assay [6], in [7], in assay [8], in assay [9], in assay [10] and in [11]. Also, the outcome in assay [12], in [13], in assay [14], in [15], in [16] and in [17] was inactive.

(Values after PubChem BioAssay (EPA / NIEHS).)
